The source of these data is article PMC7862700, “An all-to-all approach to the identification of sequence-specific readers for epigenetic DNA modifications on cytosine”.

Experiment in all cases: DAPPL (digital affinity profiling via proximity ligation, sequencing); 10 mM Tris-HCl pH 7.5, 50 mM NaCl, 1 mM DTT, 4% glycerol, room temperature, 30 min; GST-TFs on glutathione beads, 16-mer random dsDNA library, 0.1% formaldehyde crosslink after washing; high values mean tight binding
Conditions in all cases: protein: recombinant; tags: N-terminal GST; dsDNA, one strand shown

For one test, the target named is T1, FLI1 (Homo sapiens, UniProt Q01543 1-452).
T1 sequence: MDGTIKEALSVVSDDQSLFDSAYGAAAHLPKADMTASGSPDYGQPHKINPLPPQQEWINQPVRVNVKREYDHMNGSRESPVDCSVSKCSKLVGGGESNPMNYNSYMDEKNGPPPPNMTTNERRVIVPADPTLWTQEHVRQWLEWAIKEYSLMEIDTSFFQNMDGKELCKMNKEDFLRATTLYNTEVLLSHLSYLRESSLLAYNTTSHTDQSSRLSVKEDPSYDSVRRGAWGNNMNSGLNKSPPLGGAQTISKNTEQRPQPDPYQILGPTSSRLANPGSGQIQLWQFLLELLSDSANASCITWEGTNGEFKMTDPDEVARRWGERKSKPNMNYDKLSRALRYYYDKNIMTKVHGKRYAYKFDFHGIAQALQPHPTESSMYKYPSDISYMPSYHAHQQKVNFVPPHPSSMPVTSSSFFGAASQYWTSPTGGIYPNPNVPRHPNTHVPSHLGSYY
In short, it runs like this:
(§1)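 GST fusions of human transcription factors were expressed in yeast and captured with glutathione beads. Once given DNA barcodes and pooled alongside a tag-only sample, they were incubated for 30 min at room temperature with 200 nmole of a random double-stranded 16-mer DNA library in Tris/NaCl/DTT/glycerol buffer, then washed, crosslinked (0.1% formaldehyde), proximity-ligated, PCR-amplified and sequenced on an Illumina NextSeq500. The binding signal of each hexamer is its read frequency for a factor divided by its frequency for the tag-only sample.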

The target of another test is T2, ELK1 (Homo sapiens, UniProt P19419 1-428).
T2 sequence: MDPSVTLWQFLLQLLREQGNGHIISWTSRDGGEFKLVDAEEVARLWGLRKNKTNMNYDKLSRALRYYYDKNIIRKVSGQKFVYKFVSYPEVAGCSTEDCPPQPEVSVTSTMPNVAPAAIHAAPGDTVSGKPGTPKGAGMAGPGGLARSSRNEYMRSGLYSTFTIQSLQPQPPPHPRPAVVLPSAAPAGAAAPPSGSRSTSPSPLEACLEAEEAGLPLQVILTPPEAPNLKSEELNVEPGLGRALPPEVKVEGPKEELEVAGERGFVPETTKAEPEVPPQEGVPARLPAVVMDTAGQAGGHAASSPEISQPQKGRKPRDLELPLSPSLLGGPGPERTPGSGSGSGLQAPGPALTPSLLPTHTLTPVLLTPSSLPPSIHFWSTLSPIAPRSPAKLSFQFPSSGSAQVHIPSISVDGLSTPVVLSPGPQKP
In short, it runs like this: as §1

A further test addresses T3, GABPA (Homo sapiens, UniProt Q06546 1-454).
T3 sequence: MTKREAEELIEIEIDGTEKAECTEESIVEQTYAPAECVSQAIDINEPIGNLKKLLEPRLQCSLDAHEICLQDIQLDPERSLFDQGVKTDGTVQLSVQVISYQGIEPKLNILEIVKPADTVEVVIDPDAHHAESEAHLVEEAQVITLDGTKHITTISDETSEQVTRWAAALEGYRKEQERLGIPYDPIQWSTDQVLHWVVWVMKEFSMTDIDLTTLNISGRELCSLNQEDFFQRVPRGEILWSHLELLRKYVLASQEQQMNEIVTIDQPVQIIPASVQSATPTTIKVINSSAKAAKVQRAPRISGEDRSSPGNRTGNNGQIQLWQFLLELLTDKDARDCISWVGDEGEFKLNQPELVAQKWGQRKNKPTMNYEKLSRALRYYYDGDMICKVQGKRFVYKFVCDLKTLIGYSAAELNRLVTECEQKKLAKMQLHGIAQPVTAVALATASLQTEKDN
Put shortly: as §1

A further test has as its target T4, ERG (Homo sapiens, UniProt P11308 1-479).
T4 sequence: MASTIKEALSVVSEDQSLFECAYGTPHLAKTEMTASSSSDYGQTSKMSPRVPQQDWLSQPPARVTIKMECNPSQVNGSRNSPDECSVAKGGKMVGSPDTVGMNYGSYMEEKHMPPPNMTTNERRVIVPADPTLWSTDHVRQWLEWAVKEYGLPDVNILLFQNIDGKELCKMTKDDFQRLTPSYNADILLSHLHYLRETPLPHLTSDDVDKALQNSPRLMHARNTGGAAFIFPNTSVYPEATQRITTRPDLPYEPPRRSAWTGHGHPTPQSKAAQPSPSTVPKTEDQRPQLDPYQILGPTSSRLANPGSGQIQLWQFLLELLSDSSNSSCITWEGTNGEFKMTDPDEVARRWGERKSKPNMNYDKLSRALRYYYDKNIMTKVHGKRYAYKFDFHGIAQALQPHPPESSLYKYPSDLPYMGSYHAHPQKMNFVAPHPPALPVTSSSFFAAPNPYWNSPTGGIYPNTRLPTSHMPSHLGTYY
Put shortly:
as §1

The target of another test is ELF1 (Homo sapiens, UniProt P32519 1-619). In short, it runs like this:
as §1

Another test deals with T5, EHF (Homo sapiens, UniProt Q9NZC4 1-300).
T5 sequence: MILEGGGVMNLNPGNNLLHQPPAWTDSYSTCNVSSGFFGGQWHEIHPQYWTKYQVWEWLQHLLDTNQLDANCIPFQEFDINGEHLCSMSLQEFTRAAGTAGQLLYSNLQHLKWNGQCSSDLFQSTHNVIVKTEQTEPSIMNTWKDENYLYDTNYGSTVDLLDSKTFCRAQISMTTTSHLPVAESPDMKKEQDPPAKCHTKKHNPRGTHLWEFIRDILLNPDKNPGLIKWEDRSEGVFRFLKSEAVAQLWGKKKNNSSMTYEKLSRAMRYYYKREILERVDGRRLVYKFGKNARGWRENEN
In short, it runs like this: as §1

The target of another test is SPI1 (Homo sapiens, UniProt P17947 1-270). Put shortly: as §1
Another test concerns the target SPIB (Homo sapiens, UniProt Q01892 1-262). Put shortly: as §1
Another test concerns the target T6, ELK3 (Homo sapiens, UniProt P41970 1-407).
T6 sequence: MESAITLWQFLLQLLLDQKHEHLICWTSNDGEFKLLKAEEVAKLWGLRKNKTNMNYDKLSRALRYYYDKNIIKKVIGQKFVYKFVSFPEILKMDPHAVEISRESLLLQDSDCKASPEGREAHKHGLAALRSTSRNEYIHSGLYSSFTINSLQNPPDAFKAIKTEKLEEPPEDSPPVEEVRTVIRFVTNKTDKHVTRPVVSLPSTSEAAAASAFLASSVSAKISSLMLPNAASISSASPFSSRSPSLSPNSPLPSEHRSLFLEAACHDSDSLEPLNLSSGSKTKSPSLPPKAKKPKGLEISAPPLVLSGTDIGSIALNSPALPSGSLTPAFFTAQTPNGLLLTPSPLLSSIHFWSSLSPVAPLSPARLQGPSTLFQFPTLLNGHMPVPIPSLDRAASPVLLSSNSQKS
In short, it runs like this:
as §1

The target of another test is T7, FEV (Homo sapiens, UniProt Q99581 1-238).
T7 sequence: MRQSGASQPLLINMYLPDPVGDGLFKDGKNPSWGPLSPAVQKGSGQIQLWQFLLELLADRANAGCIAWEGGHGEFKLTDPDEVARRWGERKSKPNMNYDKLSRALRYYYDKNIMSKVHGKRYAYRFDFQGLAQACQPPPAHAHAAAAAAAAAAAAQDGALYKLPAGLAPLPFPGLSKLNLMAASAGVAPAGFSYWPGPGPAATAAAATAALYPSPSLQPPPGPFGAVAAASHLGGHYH
In short, it runs like this: as §1

In the next test the target is ETV5 (Homo sapiens, UniProt P41161 1-510). In short, it runs like this: as §1
Chain of ETV5 (P41161 whole entry): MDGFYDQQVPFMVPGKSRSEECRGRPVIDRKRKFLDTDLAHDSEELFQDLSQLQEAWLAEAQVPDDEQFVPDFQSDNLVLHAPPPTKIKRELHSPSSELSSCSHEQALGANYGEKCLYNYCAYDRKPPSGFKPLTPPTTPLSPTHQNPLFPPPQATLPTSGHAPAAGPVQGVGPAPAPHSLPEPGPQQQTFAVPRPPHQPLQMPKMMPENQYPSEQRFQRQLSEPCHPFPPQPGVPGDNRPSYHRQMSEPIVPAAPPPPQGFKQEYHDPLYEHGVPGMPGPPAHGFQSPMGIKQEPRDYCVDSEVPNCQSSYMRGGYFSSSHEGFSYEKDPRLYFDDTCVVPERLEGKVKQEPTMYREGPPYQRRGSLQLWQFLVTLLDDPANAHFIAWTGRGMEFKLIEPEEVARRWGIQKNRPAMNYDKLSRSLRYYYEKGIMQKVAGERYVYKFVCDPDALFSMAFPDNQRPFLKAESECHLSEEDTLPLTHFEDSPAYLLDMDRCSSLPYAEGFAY
A further test concerns the target T8, SPIC (Homo sapiens, UniProt Q8N5J4 1-248).
T8 sequence: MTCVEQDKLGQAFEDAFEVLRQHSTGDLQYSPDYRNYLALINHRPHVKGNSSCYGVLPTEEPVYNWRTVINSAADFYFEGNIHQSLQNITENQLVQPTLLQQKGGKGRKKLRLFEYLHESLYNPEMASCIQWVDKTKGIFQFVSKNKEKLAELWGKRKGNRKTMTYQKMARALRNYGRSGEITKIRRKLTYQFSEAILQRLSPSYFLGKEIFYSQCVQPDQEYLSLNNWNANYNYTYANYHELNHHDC
In short, it runs like this: as §1

In a further test the target is ELF4 (Homo sapiens, UniProt Q99607 1-663). Put shortly: as §1
Chain of ELF4 (Q99607 whole entry): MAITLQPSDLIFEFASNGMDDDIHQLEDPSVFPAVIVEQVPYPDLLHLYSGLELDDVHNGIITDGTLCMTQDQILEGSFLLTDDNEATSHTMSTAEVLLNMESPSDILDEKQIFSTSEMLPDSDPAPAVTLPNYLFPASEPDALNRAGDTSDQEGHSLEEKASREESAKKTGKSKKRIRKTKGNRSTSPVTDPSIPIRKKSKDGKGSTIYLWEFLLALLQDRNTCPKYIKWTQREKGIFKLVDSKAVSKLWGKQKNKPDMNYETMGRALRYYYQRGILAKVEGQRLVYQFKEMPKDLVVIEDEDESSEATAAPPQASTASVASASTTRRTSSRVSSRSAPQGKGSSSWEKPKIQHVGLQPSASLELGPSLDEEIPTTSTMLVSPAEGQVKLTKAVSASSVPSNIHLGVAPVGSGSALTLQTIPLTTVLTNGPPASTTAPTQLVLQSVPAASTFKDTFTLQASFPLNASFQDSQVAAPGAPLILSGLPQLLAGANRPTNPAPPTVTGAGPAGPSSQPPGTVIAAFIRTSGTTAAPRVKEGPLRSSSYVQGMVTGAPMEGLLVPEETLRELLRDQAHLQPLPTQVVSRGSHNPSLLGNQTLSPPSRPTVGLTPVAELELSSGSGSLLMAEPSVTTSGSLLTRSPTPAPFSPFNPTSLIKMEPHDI
The next test addresses T9, ELK4 (Homo sapiens, UniProt P28324-2 1-405).
T9 sequence: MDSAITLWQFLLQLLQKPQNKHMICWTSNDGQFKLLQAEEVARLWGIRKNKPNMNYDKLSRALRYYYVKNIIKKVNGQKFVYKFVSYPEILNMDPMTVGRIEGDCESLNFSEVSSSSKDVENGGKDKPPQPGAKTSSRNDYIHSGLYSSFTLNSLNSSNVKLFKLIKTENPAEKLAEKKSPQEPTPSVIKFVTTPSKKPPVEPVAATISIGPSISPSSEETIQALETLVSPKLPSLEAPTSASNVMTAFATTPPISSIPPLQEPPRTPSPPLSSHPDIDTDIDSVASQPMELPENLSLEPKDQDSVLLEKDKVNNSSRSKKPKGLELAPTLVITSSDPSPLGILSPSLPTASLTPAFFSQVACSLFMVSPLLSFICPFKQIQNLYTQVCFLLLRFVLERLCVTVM
Put shortly:
as §1

A further test deals with T10, ETV2 (Homo sapiens, UniProt O00321 1-342).
T10 sequence: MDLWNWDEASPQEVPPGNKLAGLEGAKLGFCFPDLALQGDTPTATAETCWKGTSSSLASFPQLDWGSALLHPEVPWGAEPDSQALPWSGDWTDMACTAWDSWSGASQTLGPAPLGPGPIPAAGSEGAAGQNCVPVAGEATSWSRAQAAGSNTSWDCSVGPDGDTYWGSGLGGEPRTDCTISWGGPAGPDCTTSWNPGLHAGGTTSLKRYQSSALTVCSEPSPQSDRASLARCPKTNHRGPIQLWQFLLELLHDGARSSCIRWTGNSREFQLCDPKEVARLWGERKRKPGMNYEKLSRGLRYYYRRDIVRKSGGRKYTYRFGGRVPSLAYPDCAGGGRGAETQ
Put shortly:
as §1

Another test has as its target T11, ELF3 (Homo sapiens, UniProt P78545 1-371).
T11 sequence: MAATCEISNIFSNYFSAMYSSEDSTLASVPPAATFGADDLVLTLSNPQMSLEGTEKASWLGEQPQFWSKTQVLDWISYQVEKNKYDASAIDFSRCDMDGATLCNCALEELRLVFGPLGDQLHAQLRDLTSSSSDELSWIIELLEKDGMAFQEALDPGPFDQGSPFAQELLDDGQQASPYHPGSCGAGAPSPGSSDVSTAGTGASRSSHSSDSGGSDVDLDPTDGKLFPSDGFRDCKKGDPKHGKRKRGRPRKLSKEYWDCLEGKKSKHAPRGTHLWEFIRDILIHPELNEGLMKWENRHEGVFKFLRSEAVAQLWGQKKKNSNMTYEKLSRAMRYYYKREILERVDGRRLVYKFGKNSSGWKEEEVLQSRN
In short, it runs like this: as §1

Another test deals with ETV1 (Homo sapiens, UniProt P50549 1-477). In short, it runs like this: as §1
Chain of ETV1 (P50549 whole entry): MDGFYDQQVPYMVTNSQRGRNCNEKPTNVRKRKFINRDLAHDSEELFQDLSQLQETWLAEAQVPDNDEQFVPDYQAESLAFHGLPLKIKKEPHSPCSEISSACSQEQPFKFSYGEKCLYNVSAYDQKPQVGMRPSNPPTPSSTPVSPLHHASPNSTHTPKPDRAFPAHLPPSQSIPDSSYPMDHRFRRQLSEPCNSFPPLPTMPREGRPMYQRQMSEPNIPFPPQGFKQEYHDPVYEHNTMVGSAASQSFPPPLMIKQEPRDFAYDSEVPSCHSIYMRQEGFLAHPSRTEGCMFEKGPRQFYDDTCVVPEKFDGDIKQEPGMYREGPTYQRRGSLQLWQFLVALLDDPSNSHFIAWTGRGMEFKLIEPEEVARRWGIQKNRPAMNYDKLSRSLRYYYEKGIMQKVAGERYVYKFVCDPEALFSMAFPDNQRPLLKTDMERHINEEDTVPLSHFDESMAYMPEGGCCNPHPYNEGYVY

Chain of ELF1 (P32519 whole entry): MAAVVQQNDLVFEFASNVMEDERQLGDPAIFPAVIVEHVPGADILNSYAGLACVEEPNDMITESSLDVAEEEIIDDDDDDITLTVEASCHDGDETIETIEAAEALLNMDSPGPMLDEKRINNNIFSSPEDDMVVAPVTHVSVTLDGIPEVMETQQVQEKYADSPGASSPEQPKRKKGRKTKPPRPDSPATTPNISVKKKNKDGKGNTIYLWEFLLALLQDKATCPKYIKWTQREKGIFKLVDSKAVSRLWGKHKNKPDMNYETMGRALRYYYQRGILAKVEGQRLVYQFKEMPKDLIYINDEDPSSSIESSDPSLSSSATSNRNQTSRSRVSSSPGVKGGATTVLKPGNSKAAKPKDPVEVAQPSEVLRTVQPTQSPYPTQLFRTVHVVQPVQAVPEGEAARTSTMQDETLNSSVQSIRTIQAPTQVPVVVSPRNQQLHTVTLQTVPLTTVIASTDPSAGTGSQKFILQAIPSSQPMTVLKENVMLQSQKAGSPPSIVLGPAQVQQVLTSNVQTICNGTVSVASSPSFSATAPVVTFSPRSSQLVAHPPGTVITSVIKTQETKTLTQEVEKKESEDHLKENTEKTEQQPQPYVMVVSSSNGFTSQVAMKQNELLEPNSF
Chain of SPIB (Q01892 whole entry): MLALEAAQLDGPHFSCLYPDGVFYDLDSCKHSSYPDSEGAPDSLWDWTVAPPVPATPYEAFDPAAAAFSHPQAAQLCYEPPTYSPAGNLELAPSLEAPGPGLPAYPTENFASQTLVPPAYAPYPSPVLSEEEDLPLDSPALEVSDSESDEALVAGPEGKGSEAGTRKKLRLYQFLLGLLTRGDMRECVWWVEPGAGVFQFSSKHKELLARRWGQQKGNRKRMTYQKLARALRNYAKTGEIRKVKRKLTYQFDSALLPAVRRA

As to GTATCA, the binding signal in the test with FLI1 is 1.14 fold enrichment (6-mer frequency, TF over GST control); with ELK1, 1.07 fold enrichment (6-mer frequency, TF over GST control); with GABPA, 1.18 fold enrichment (6-mer frequency, TF over GST control); with ERG it was 1.05 fold enrichment (6-mer frequency, TF over GST control); with ELF1, 1.05 fold enrichment (6-mer frequency, TF over GST control); with EHF, 1.1 fold enrichment (6-mer frequency, TF over GST control). The binding signal with SPI1 was 1.06 fold enrichment (6-mer frequency, TF over GST control); with SPIB it was 1.02 fold enrichment (6-mer frequency, TF over GST control); with ELK3, 1.1 fold enrichment (6-mer frequency, TF over GST control); with FEV it was 1.04 fold enrichment (6-mer frequency, TF over GST control); with ETV5, 1.01 fold enrichment (6-mer frequency, TF over GST control); with SPIC, 1.03 fold enrichment (6-mer frequency, TF over GST control). Further, the binding signal with ELF4 is 1.05 fold enrichment (6-mer frequency, TF over GST control); with ELK4, 1.12 fold enrichment (6-mer frequency, TF over GST control); with ETV2 it was 1.12 fold enrichment (6-mer frequency, TF over GST control); in the test with ELF3, 1.17 fold enrichment (6-mer frequency, TF over GST control); with ETV1, 1.05 fold enrichment (6-mer frequency, TF over GST control).

On to TGTCAC, for which the binding signal with FLI1 is 1.15 fold enrichment (6-mer frequency, TF over GST control); with ELK1, 1.11 fold enrichment (6-mer frequency, TF over GST control); with GABPA, 1.22 fold enrichment (6-mer frequency, TF over GST control); with ERG, 1.11 fold enrichment (6-mer frequency, TF over GST control); in the test with ELF1, 1.23 fold enrichment (6-mer frequency, TF over GST control); with EHF, 1.22 fold enrichment (6-mer frequency, TF over GST control). Also, the binding signal with SPI1 is 1.21 fold enrichment (6-mer frequency, TF over GST control); with SPIB, 1.31 fold enrichment (6-mer frequency, TF over GST control); in the test with ELK3 it was 1.2 fold enrichment (6-mer frequency, TF over GST control); with FEV it was 1.2 fold enrichment (6-mer frequency, TF over GST control); in the test with ETV5 it was 1.15 fold enrichment (6-mer frequency, TF over GST control); with SPIC, 1.31 fold enrichment (6-mer frequency, TF over GST control). Moreover, the binding signal was 1.22 fold enrichment (6-mer frequency, TF over GST control) with ELF4; 1.25 fold enrichment (6-mer frequency, TF over GST control) with ELK4; 1.24 fold enrichment (6-mer frequency, TF over GST control) in the test with ETV2; 1.2 fold enrichment (6-mer frequency, TF over GST control) in the test with ELF3; 1.18 fold enrichment (6-mer frequency, TF over GST control) with ETV1.
